{"source": "the supplement of paper PMC7765376", "system": "PEO-1", "experiment": "Excess HSA synergy score (sum over dose matrix of excess over highest single agent) (score (summed % response)); higher = less synergy / more antagonism (negative = synergy)", "conditions": "72 h, read-out: viability/apoptosis luminescence (CellTiter-Glo or Caspase3-Glo / not stated per table)", "key": {"[1]": {"conditions": "matrix design: 6x6, 5-fold dilutions (primary screen)"}}, "note": "Whole data set: some 1,500 compounds, median “Excess HSA synergy score (sum over dose matrix of excess over highest single agent)” near 43, cut for the lowest 2% near -900. This excerpt belongs to a sample that is enriched for the lowest values."}
{"compound": "C[C@@H](Oc1cc(-n2cnc3ccc(CN4CCN(C)CC4)cc32)sc1C(N)=O)c1ccccc1C(F)(F)F", "note": "+ CC[C@H](NC(=O)[C@H](C)NC)C(=O)N1C[C@@H](O)C[C@H]1Cc1c(-c2[nH]c3cc(F)ccc3c2C[C@@H]2C[C@H](O)CN2C(=O)[C@H](CC)NC(=O)[C@H](C)NC)[nH]c2cc(F)ccc12 [Birinapant]", "values": [{"measurement": "Excess HSA synergy score", "setting": "[1]", "value": -274}, {"measurement": "Excess HSA synergy score", "setting": "matrix design: 10x10, 9-step dilutions (confirmatory)", "value": -1360}]}
{"compound": "Cc1ccc(F)c(NC(=O)Nc2ccc(-c3cccc4[nH]nc(N)c34)cc2)c1", "note": "[Linifanib] + CC[C@H](NC(=O)[C@H](C)NC)C(=O)N1C[C@@H](O)C[C@H]1Cc1c(-c2[nH]c3cc(F)ccc3c2C[C@@H]2C[C@H](O)CN2C(=O)[C@H](CC)NC(=O)[C@H](C)NC)[nH]c2cc(F)ccc12 [Birinapant]", "values": [{"measurement": "Excess HSA synergy score", "setting": "[1]", "value": -40}]}
{"compound": "Cc1ccccc1C(C(=O)NC1CCCCC1)N(C(=O)Cn1ccnc1C)c1cccc(F)c1", "note": "(stereo unspecified) + CC[C@H](NC(=O)[C@H](C)NC)C(=O)N1C[C@@H](O)C[C@H]1Cc1c(-c2[nH]c3cc(F)ccc3c2C[C@@H]2C[C@H](O)CN2C(=O)[C@H](CC)NC(=O)[C@H](C)NC)[nH]c2cc(F)ccc12 [Birinapant]", "values": [{"measurement": "Excess HSA synergy score", "setting": "[1]", "value": 12.3}]}
{"compound": "C[C@@H](O)[C@H](NC(=O)[C@@H]1CSSC[C@H](NC(=O)[C@H](N)Cc2ccccc2)C(=O)N[C@@H](Cc2ccc(O)cc2)C(=O)N[C@H](Cc2c[nH]c3ccccc23)C(=O)N[C@@H](CCCCN)C(=O)N1)C(N)=O", "note": "+ CC[C@H](NC(=O)[C@H](C)NC)C(=O)N1C[C@@H](O)C[C@H]1Cc1c(-c2[nH]c3cc(F)ccc3c2C[C@@H]2C[C@H](O)CN2C(=O)[C@H](CC)NC(=O)[C@H](C)NC)[nH]c2cc(F)ccc12 [Birinapant]", "values": [{"measurement": "Excess HSA synergy score", "setting": "[1]", "value": 120}]}
{"compound": "Cc1cnc(Nc2ccc(F)cc2Cl)nc1-c1c[nH]c(C(=O)N[C@H](CO)c2cccc(Cl)c2)c1", "note": "+ CC[C@H](NC(=O)[C@H](C)NC)C(=O)N1C[C@@H](O)C[C@H]1Cc1c(-c2[nH]c3cc(F)ccc3c2C[C@@H]2C[C@H](O)CN2C(=O)[C@H](CC)NC(=O)[C@H](C)NC)[nH]c2cc(F)ccc12 [Birinapant]", "values": [{"measurement": "Excess HSA synergy score", "setting": "[1]", "value": 192}]}
{"compound": "Cn1cc(-c2ccc3nnc(C(F)(F)c4ccc5ncccc5c4)n3n2)cn1", "note": "+ CC[C@H](NC(=O)[C@H](C)NC)C(=O)N1C[C@@H](O)C[C@H]1Cc1c(-c2[nH]c3cc(F)ccc3c2C[C@@H]2C[C@H](O)CN2C(=O)[C@H](CC)NC(=O)[C@H](C)NC)[nH]c2cc(F)ccc12 [Birinapant]", "values": [{"measurement": "Excess HSA synergy score", "setting": "[1]", "value": 40.5}]}
{"compound": "COc1cc2ncn(-c3cc(OCc4ccccc4C(F)(F)F)c(C(N)=O)s3)c2cc1OC", "note": "+ CC[C@H](NC(=O)[C@H](C)NC)C(=O)N1C[C@@H](O)C[C@H]1Cc1c(-c2[nH]c3cc(F)ccc3c2C[C@@H]2C[C@H](O)CN2C(=O)[C@H](CC)NC(=O)[C@H](C)NC)[nH]c2cc(F)ccc12 [Birinapant]", "values": [{"measurement": "Excess HSA synergy score", "setting": "[1]", "value": -51.1}]}
{"compound": "Cc1ccc(C(=O)Nc2cccc(C(F)(F)F)c2)cc1Nc1nc(-c2cccnc2)nc2c1cnn2C", "note": "+ CC[C@H](NC(=O)[C@H](C)NC)C(=O)N1C[C@@H](O)C[C@H]1Cc1c(-c2[nH]c3cc(F)ccc3c2C[C@@H]2C[C@H](O)CN2C(=O)[C@H](CC)NC(=O)[C@H](C)NC)[nH]c2cc(F)ccc12 [Birinapant]", "values": [{"measurement": "Excess HSA synergy score", "setting": "[1]", "value": -71.3}]}
{"compound": "N#CC(c1ccnc(NCCc2cccnc2)n1)c1nc2ccccc2s1", "note": "(stereo unspecified) [JNK Inhibitor V] + CC[C@H](NC(=O)[C@H](C)NC)C(=O)N1C[C@@H](O)C[C@H]1Cc1c(-c2[nH]c3cc(F)ccc3c2C[C@@H]2C[C@H](O)CN2C(=O)[C@H](CC)NC(=O)[C@H](C)NC)[nH]c2cc(F)ccc12 [Birinapant]", "values": [{"measurement": "Excess HSA synergy score", "setting": "[1]", "value": -67.5}]}
{"compound": "CN1CCN(c2cccc(Nc3nc4c(-c5ccc(S(C)(=O)=O)cc5)cccn4n3)c2)CC1", "note": "+ CC[C@H](NC(=O)[C@H](C)NC)C(=O)N1C[C@@H](O)C[C@H]1Cc1c(-c2[nH]c3cc(F)ccc3c2C[C@@H]2C[C@H](O)CN2C(=O)[C@H](CC)NC(=O)[C@H](C)NC)[nH]c2cc(F)ccc12 [Birinapant]", "values": [{"measurement": "Excess HSA synergy score", "setting": "[1]", "value": -105}]}
{"compound": "COc1cc2ncn(-c3cc(OCc4ccccc4S(C)(=O)=O)c(C#N)s3)c2cc1OC", "note": "[IKK-3 Inhibitor IX] + CC[C@H](NC(=O)[C@H](C)NC)C(=O)N1C[C@@H](O)C[C@H]1Cc1c(-c2[nH]c3cc(F)ccc3c2C[C@@H]2C[C@H](O)CN2C(=O)[C@H](CC)NC(=O)[C@H](C)NC)[nH]c2cc(F)ccc12 [Birinapant]", "values": [{"measurement": "Excess HSA synergy score", "setting": "[1]", "value": 113}]}
{"compound": "CC(C)c1cc(C(=O)N2Cc3ccc(CN4CCN(C)CC4)cc3C2)c(O)cc1O", "note": "[Onalespib] + CC[C@H](NC(=O)[C@H](C)NC)C(=O)N1C[C@@H](O)C[C@H]1Cc1c(-c2[nH]c3cc(F)ccc3c2C[C@@H]2C[C@H](O)CN2C(=O)[C@H](CC)NC(=O)[C@H](C)NC)[nH]c2cc(F)ccc12 [Birinapant]", "values": [{"measurement": "Excess HSA synergy score", "setting": "[1]", "value": 13.4}]}
{"compound": "CC(C)(C(=O)NCC(F)(F)C(F)(F)F)C(=O)N[C@@H]1C(=O)Nc2ccccc2-c2ccccc21", "note": "+ CC[C@H](NC(=O)[C@H](C)NC)C(=O)N1C[C@@H](O)C[C@H]1Cc1c(-c2[nH]c3cc(F)ccc3c2C[C@@H]2C[C@H](O)CN2C(=O)[C@H](CC)NC(=O)[C@H](C)NC)[nH]c2cc(F)ccc12 [Birinapant]", "values": [{"measurement": "Excess HSA synergy score", "setting": "[1]", "value": -141}]}
{"compound": "Cc1c(-c2cccc3c(CCCOc4cccc5ccccc45)c(C(=O)O)n(Cc4cccnc4)c23)c(COc2ccc(N3CCN([S+](=O)([O-])N(C)C)CC3)cc2)nn1C", "note": "+ CC[C@H](NC(=O)[C@H](C)NC)C(=O)N1C[C@@H](O)C[C@H]1Cc1c(-c2[nH]c3cc(F)ccc3c2C[C@@H]2C[C@H](O)CN2C(=O)[C@H](CC)NC(=O)[C@H](C)NC)[nH]c2cc(F)ccc12 [Birinapant]", "values": [{"measurement": "Excess HSA synergy score", "setting": "[1]", "value": 51.7}]}
{"compound": "COc1ccc(-c2coc3cc(O)cc(O)c3c2=O)cc1", "note": "[Biochanin A] + CC[C@H](NC(=O)[C@H](C)NC)C(=O)N1C[C@@H](O)C[C@H]1Cc1c(-c2[nH]c3cc(F)ccc3c2C[C@@H]2C[C@H](O)CN2C(=O)[C@H](CC)NC(=O)[C@H](C)NC)[nH]c2cc(F)ccc12 [Birinapant]", "values": [{"measurement": "Excess HSA synergy score", "setting": "[1]", "value": 235}]}
